# Test results published in the supplement of paper PMC6555819.
# Key:
# Assay in all cases: PBM binding z-score (relative to random genomic background probes); higher = stronger binding; sequences stand for … in GC…GCGATTGACAGCGTAGAATGAAGG
# [1] = system: FXR:RXRa (NR concentration 270 nM, RXRa partner concentration 90 nM)
# How it was run: (§1)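 On custom Agilent 4×180K arrays, double-stranded probes with 34-nt variable regions carried direct-repeat seeds, single-nucleotide variants, half-site ablations or random human genomic background. Ligand-free nuclear receptor dimers were applied for 1 h, and binding was read with antibodies against each partner (one per run). Binding z-scores come from regression-normalized fluorescence, with the random background probes as reference.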
# [2] = system: LXRa:RXRa (NR concentration 270 nM, RXRa partner concentration 90 nM)
# How it was run: as §1
# [3] = system: LXRa homodimer (NR concentration 270 nM)
# How it was run: as §1
# [4] = system: LXRb:RXRa (NR concentration 270 nM, RXRa partner concentration 90 nM)
# How it was run: as §1
# [5] = system: LXRb homodimer (NR concentration 270 nM)
# How it was run: as §1
# [6] = system: PPARa:RXRa (NR concentration 270 nM, RXRa partner concentration 90 nM)
# How it was run: as §1
# [7] = system: PPARg:RXRa 270nM:90nM, anti-RXR (NR concentration 270 nM, RXRa partner concentration 90 nM)
# How it was run: as §1
# [8] = system: PPARg:RXRa 30nM:10nM, anti-RXR (NR concentration 30 nM, RXRa partner concentration 10 nM)
# How it was run: as §1
# [9] = system: PPARg:RXRa 90nM:30nM, anti-RXR (NR concentration 90 nM, RXRa partner concentration 30 nM)
# How it was run: as §1
# [10] = system: PPARg:RXRa DBDmut IVT, anti-RXR (DBD mutation: RXRa K156A/R161A, NR concentration 270 nM, RXRa partner concentration 90 nM)
# How it was run: as §1
# [11] = system: PPARg:RXRa IVT, anti-PPARg (NR concentration 270 nM, RXRa partner concentration 90 nM)
# How it was run: as §1
# [12] = system: PPARg DBDmut:RXRa IVT, anti-PPARg (DBD mutation: PPARg1 K132A/R137A, NR concentration 270 nM, RXRa partner concentration 90 nM)
# How it was run: as §1
# [13] = system: PPARg DBDmut IVT, anti-PPARg (DBD mutation: PPARg1 K132A/R137A, NR concentration 270 nM)
# How it was run: as §1
# [14] = system: PPARg homodimer (NR concentration 180 nM)
# How it was run: as §1
# [15] = system: PXR homodimer (NR concentration 270 nM)
# How it was run: as §1
# [16] = system: RARa:RXR (NR concentration 270 nM, RXRa partner concentration 90 nM)
# How it was run: as §1
# [17] = system: RARa homodimer (NR concentration 270 nM)
# How it was run: as §1
# [18] = system: RARb:RXRa (NR concentration 270 nM, RXRa partner concentration 90 nM)
# How it was run: as §1
# [19] = system: PXR:RXRa (NR concentration 270 nM, RXRa partner concentration 90 nM)
# How it was run: as §1
# [20] = system: PPARg:RXRa (NR concentration 180 nM, RXRa partner concentration 90 nM)
# How it was run: as §1
Sequence,PBM binding z-score [1],PBM binding z-score [2],PBM binding z-score [3],PBM binding z-score [4],PBM binding z-score [5],PBM binding z-score [6],PBM binding z-score [7],PBM binding z-score [8],PBM binding z-score [9],PBM binding z-score [10],PBM binding z-score [11],PBM binding z-score [12],PBM binding z-score [13],PBM binding z-score [14],PBM binding z-score [15],PBM binding z-score [16],PBM binding z-score [17],PBM binding z-score [18],PBM binding z-score [19],PBM binding z-score [20]
ATCTCTAGGTTAAAGTTCAGTGAATCCCGAGGAT,2.96,3.76,3.34,2.61,1.62,5.59,8.62,8.86,9.27,4.45,5.47,1.98,1.29,2.11,1.85,3.99,1.65,3.28,,
CGTCCAAGGTCAGCAGGTCAGAGAAAGCGACGTG,6.51,4.01,0.793,3.26,-0.208,4.78,5.15,1.61,3.69,3.52,3.72,0.0227,-0.591,6.44,0.651,5.74,2.67,5.39,4.02,
TCTTGTAGATCAAAGCTTAAGAAAGCCGAAGCCT,-0.314,0.0464,-0.571,-0.365,-0.532,0.317,1.5,2.55,2.08,1.63,0.218,-0.031,-0.413,-0.405,-0.758,-0.177,-0.517,-0.506,-0.275,
CAAAGTAGGTCACCGGAAGGTCAAAGTCCGCATG,6.09,6.41,5.29,5.63,1.43,6.43,8.21,6.7,8.45,8.84,9.1,4.14,2.62,6.69,1.73,7.55,2.1,5.39,6.22,
CCAGACAGGTGAAAGGTCACTCAGTCTGGTACGC,5.43,5.49,2.57,4.91,0.389,6.31,8.84,7.76,8.99,2.78,5.19,0.814,0.242,3.92,1.88,,1.75,4.91,5.74,
CAAACTAGGTCACAGAGGTCAAAGTTCGTGCGTA,7.37,6.84,7.98,6.7,2.18,6.83,8.37,6.72,8.5,8.27,8.9,4.88,5.18,6.43,12.2,,3.28,5.29,,
CCTACTGGGCCAAAAAGGCCATTGATGCCGATAA,-0.133,-0.247,-0.15,-0.244,-1.1,0.629,0.7,-0.443,0.151,2.77,2.4,0.199,-0.751,0.287,-0.211,-0.0899,-0.317,0.816,,
ATATGTAGGTCAGGGTCATTCAGAAAGTAGGGAA,5.82,4.89,1.68,5.11,2.07,6.06,7.66,6.11,7.76,7.87,8.62,,2.1,3.22,1.93,5.05,2.85,4.49,4.42,
GATTACGGGTCAAAGGTTATAGCATGAATAGAAT,7.94,6.17,1.25,6.01,0.564,,9.6,10.5,11.3,5.21,6.61,1.49,3.11,2.97,0.645,8.43,1.34,4.69,6.03,11.8
TCTAGTAGGTCACGGAGGTCACACACGACGGGTA,7.27,6.42,5.23,5.56,1.44,6.41,8.31,6.89,8.04,7.04,8.61,4.06,4.54,5.46,7.52,,1.12,,,
TTAACAAGGTGAAAGGTCGTTGATGCACGCCTTG,3.99,3.48,0.202,2.81,-0.19,6,8.81,9.66,9.79,4.84,5.57,0.666,0.131,2.13,0.791,5.73,-0.215,3.09,3.92,
CGAACTAGGTCAAAGGACACTGAAAGGCGACGTA,4.53,2.6,0.187,2.15,-0.198,5.49,8.98,10.1,10.8,8.08,8.34,,1.03,3.64,-0.0402,2.85,0.514,3.86,1.6,
CAAACTAGGTCACCGGAAGGTCAAAGTTCGCATG,6.72,6.36,5.74,5.3,1.86,6.44,8.11,6.06,8.3,8.66,9.06,4.1,1.26,7.21,3.62,,3.06,5.44,6.49,
CGAACTAGGTCAAAGGCCAGTGAAAGGCGACGTA,4.37,2.92,-0.479,1.81,-0.821,5.83,9.43,9.62,10.3,7.82,8.38,,0.408,1.42,-0.54,3.18,-0.426,3.87,1.79,
CATACAGGGTCATCTAGGCCAGAGTAGGGACGGC,6.67,4.77,0.311,3.7,0.71,5.58,5.22,2.16,4.02,1.89,3.92,1.57,0.152,1.63,0.88,4.05,0.656,4.3,3.65,
AGTCAAAGTTCAGGACGAGATAACGTAAAGCACG,3.4,3.72,1.12,1.81,0.41,3.28,4.8,2.31,3.71,-0.425,1.35,0.702,0.865,1.35,0.795,1.85,1.11,4.1,1.99,

Sequence,PBM binding z-score [1],PBM binding z-score [2],PBM binding z-score [3],PBM binding z-score [4],PBM binding z-score [5],PBM binding z-score [6],PBM binding z-score [7],PBM binding z-score [8],PBM binding z-score [9],PBM binding z-score [10],PBM binding z-score [11],PBM binding z-score [12],PBM binding z-score [13],PBM binding z-score [14],PBM binding z-score [15],PBM binding z-score [16],PBM binding z-score [17],PBM binding z-score [18],PBM binding z-score [19],PBM binding z-score [20]
CAAAATAGGTCAAGGTCAAAGTCGGTTTGTGCCA,7.38,5.98,4.65,5.22,2.2,,7.46,5.59,7.54,7.7,8.26,1.72,1.63,4.28,2.04,5.42,1.28,,5.51,8.81
ATATGTAGGTCATCGGGTCATTCAGTTTGCGCAT,6.61,5.82,4.84,4.74,1.76,6.46,8.12,6.72,8.81,8.44,8.83,6.46,6.66,5.23,8.57,6.32,2.05,4.65,5.5,
ACTAGCAGGTCAAGGGTCACTCAAGATTAGTCCG,6.89,5.73,2.16,4.88,0.671,6.3,9.23,8.21,10.3,4.43,6.12,1.23,1.92,3.91,0.469,,1.38,4.86,5.82,
CGTCCAAGGTCAAAGGTCACTGAAGAGATGACGG,8.77,7.26,4.53,7.05,2.19,7.23,9.43,11,11.1,4.24,6.37,2.37,1.21,2.49,2.15,9,3.47,5.96,,
ACTCGGAGGGCAAAGGTCAGAGCTACGCCAGTGA,5.79,5.11,1.08,4.14,-0.447,6.1,8.48,8.91,9.51,2.2,4.71,-0.0277,-0.839,5.97,0.191,,0.823,4.93,5.61,
GCTTCCGGGTCAAAGGTTATAGCATGAATAGAAT,7.32,5.48,0.542,5.76,0.776,6.97,9.9,10.7,11.4,6.02,6.82,2.92,1.77,4.67,0.927,8.48,0.795,4.45,,
CAAACTAGGTCAAAGGTCAACGTCGAGCCAACCA,8.3,7.18,5.23,7.01,2.37,7.5,11.3,13.9,14.4,8.88,9.1,3.12,5.08,10.7,1.82,9.16,5.04,5.88,7.11,
CCTACTGGGCCAAGGTCTTTGATCAGTCAAAGCA,-0.503,-0.304,-0.544,-0.54,-0.812,,1.32,0.0343,0.749,3.2,3.33,-0.858,-1.46,0.00705,-0.601,-0.344,-0.879,,-0.407,0.806
ATCTCTAGGTGAAAGTTCAGTGAATCCCGAGGAT,1.41,1.98,1.24,1.43,0.429,5.61,9.55,9.07,11.4,5.35,6.32,1.5,0.994,1.52,1.57,2.87,0.586,3,2.87,
CAAACTAGGTCACGAAAGGTCAAAGTTGAATGAC,7.31,8.11,8.31,7.43,2.68,6.6,8.55,7.45,8.74,8.71,9.01,2.54,2,4.96,3.33,7.79,4.38,5.45,6.9,
CAATCTAGGTCACAGAGGTCAAAGTCCGTGCGTA,7.18,7.04,7.96,6.3,2.8,6.7,8.69,7.34,9.13,9.1,9.25,7.18,5.24,7.14,11.9,7.89,3.61,5.46,,
ATCTGTAGGTTATCGGGTCATTCAGTTTGCGCAT,3.02,3.6,2.79,3.06,1.36,,4.43,1.41,3.37,4.65,5.29,1.81,1.76,2.43,7.32,3.93,1.11,2.71,3.86,3.9
TTACCAAAGTGAAAGGTCGTTGATGCACGCCTTG,1.49,1.82,0.432,1.57,-0.402,3.17,5.13,2.97,5.02,-0.147,1.43,0.177,0.436,1.39,0.329,2.39,-0.107,1.86,2.3,
CCTAGTGGGCCAAAGGTCATTGATTCCAATGCTC,5.47,5.18,3.76,5.23,0.768,6.76,10.7,13.5,12.9,5.71,7.73,2,0.985,7.49,3.2,,3.01,4.62,5.83,
GATACAGGGTCAGCTAGAGGTCAGAGTATGGAAA,6,5.81,3.45,4.98,0.386,5.57,5.22,1.99,3.52,1.65,3.52,0.365,-0.0888,6.51,1.34,,1.59,5.32,5.99,
